Source: PubChem BioAssay (University of Kansas High Throughput Screening Laboratory)
Pf apPOL block: Pf-apPOL inhibitors, biochemical, fluorescence. Recombinant Pf-apPOL, molecular beacon fluorescence, 1.5 h. inhibition, % at 10 µM. hit rate 0.25% among 210,000. AID 1794808, 2022
mHTT-CaM PPI inh: mutant huntingtin-calmodulin interaction inhibitors – biochemical, AlphaScreen, primary screen; P42858; AlphaScreen His-mHTT/GST-CaM binding, luminescence; inhibition, % at 15 µM; hit rate 3.6% among 190,000; AID 1671202, 2021;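 note: 0% = both proteins with DMSO and 100% = one protein alone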
Active calls of the source: *; . = no result shown; + = active, no number. A selection: hits, their analogues and other compounds. The true share with any hit is near 3.5%. Cut-off read from the data, not from the text of the source: active = inhibition above about 50%; inactive = the rest.

SMILES	Pf apPOL block	mHTT-CaM PPI inh
COc1ccc(/C=C2\C(C)=C(C#N)c3nc(N)c(C#N)c(C)c32)cc1Br	-5	20
O=C(CN1C(=O)C(c2ccccc2)=NC12CCCCC2)Nc1ccc(F)cc1	-6	37
CCOC(=O)c1cnc2nc(C)ccc2c1Nc1cc(F)ccc1Cl	0	42
O=C(NCCN1CCCC1)c1cc2cn(C3CCCC3)cc2s1	3	17
O=C(O)c1cccc(Nc2nc(-c3ccccn3)cs2)c1	-4	96*
CCN1c2cc(C)ccc2-n2cccc2C12CCN(C(=O)c1ccc3c(c1)OCO3)CC2	-4	66*
O=[N+]([O-])c1ccc(-c2nc(NCc3ccco3)c3ccccc3n2)cc1	-3	16
Cc1ccccc1NC(=O)C1CC(=O)N(CCc2c[nH]c3ccc(F)cc23)C1 (centres undefined)	2	9
COc1ccc(OCC(=O)N2CCc3c(c(C(=O)NCc4cccc(C)c4)nn3C)C2)cc1	-6	70*
O=C(Nc1cccc(NC(=O)c2ccc3c(c2)OCO3)c1)c1ccc2c(c1)OCO2	-4	0
CN(CCc1ccccc1)c1cc2c(c3c1ccn3C)C1CCC2O1 (centres undefined)	-2	99*
Oc1c(C(Nc2ccccn2)c2ccc3c(c2)OCO3)ccc2cccnc12 (centres undefined)	-6	99*
COc1ccc(C2C=C(c3cccc(Br)c3)Nc3ncnn32)cc1 (centres undefined)	-10	59*
COc1ccc(OC)c(/C=C(\C#N)c2[nH]nc(N)c2C#N)c1	-64	61*
Cc1ccc2nc(NC(=O)c3ccc(Cl)cc3[N+](=O)[O-])sc2c1	0	12
CCCC1c2ccc(C)n2CCN1C(=O)Nc1ccc(C)c(F)c1 (centres undefined)	4	10
Cc1ccsc1CCNS(=O)(=O)c1ccc2[nH]c3c(c2c1)CCCC3	-1	62*
CCc1nnc(NC(=O)c2cc(OC)c(OC)c(OC)c2)s1	1	1
O=C(Cn1c(=O)oc2ccccc21)Nc1nnc(-c2ccco2)o1	-6	23
COc1ccc(CNc2cccc(F)c2)cc1Br	-9	-65
Cc1ccc(-c2nnc(N3CCC(C(=O)NC4CC4)CC3)o2)cc1	-3	-3
O=C(NCCCn1ccnc1)C(=O)Nc1ccc(F)c(Cl)c1	-2	70*
O=C(c1nn2c(c1Cl)NC(c1cccs1)CC2C(F)(F)F)N1CCCCCC1 (centres undefined)	-7	8
Cc1cccc(NCc2ccc3c(c2)OCO3)c1	7	39
COc1ccccc1N1CCN(S(=O)(=O)c2ccc3[nH]c4c(c3c2)CCCC4)CC1	-5	50*
SMILES	Pf apPOL block	mHTT-CaM PPI inh
N#C/C(=C\c1ccc(-c2ccccc2F)o1)c1nn(CCO)c(N)c1C#N	-1	12
Cc1cccc(NC(c2cccc(Cl)c2)c2ccc3cccnc3c2O)n1 (centres undefined)	-2	98*
NC(=NC(=O)N1CCOCC1)c1ccccc1	-4	.
CCOc1ccccc1NC(=O)Nc1ccc2c(c1)CCCN2C(=O)c1cccs1	-1	14
O=C(Nc1nc2c(F)cccc2s1)c1ccc([N+](=O)[O-])o1	3	4
COc1cc(N2Cc3ccccc3C2)ccc1C=O	-5	72*
CCn1cc(-c2nc(C(=O)N3CCN(c4ccccc4)CC3)cs2)c2cccnc21	-2	100*
CCN1c2ccc(F)cc2C(=O)NC12CCN(C(=O)c1ccc(Br)cc1)CC2	1	5
CC(C)(C)n1nc2c(c1NC(=O)C1CCCC1)CS(=O)C2 (centres undefined)	-6	-3
Cc1nc(-c2cccc(F)c2)nc(N2CCN(C(=O)c3ccccc3)CC2)c1C	-2	-5
CC(C)c1ccc(OCC(=O)N2CCN(c3ccc([N+](=O)[O-])cc3)CC2)cc1	-5	40
O=C(Nc1nc2ccc(F)cc2s1)c1ccccc1Br	0	-20
Nc1ccccc1SC(CC(=O)c1cccs1)c1cccs1 (centres undefined)	-10	.
O=C(Nc1nc2c(s1)CN(CC(=O)N1CCCc3ccccc31)CC2)c1cnccn1	14	63*
CN(C)c1ccc(CNC(=O)c2ccc3c(c2)NC(=O)C2CCCCN32)cc1 (centres undefined)	2	12
Cc1ccc(-c2nc3cc(C)ccn3c2NC(=O)C(Cl)Cl)cc1	-1	57*
CCOC(=O)CC[C@@H]1CC[C@]2(CCCN(Cc3cccs3)C2)O1	-6	94*
COc1ccc(/C=C2/C(=O)N(c3ccc(Cl)c(Cl)c3)N=C2C)cc1[N+](=O)[O-]	2	12
COc1cccc(Oc2coc3cc(OC(=O)c4ccccc4)ccc3c2=O)c1	-13	-1
O=C1C2C3C=CC(C3)C2C(=O)N1c1ccc(-c2cnco2)cc1 (centres undefined)	-6	.
Oc1c(Cl)cc(Br)cc1C=Nc1ccc2ncccc2c1	0	82*
CC12CC(=O)C(C)(C1)C1C(=O)N(c3ccccc3)C(=O)C12 (centres undefined)	-4	-1
CCCCCNC(=O)C1CCN(c2ncccc2-c2nc(-c3ccc(C)cc3)no2)CC1	-5	-9
CC(=O)N1CCc2cn(CC(C)C)c3cccc(c23)C1	-2	44
Cc1cc(C(=O)Nc2nnc(-c3cccs3)o2)no1	7	-1
SMILES	Pf apPOL block	mHTT-CaM PPI inh
O=C(Cn1[nH]c2c(cnc3ccc(Cl)cc32)c1=O)Nc1ccc(F)cc1F	-3	66*
COc1cccc(-c2nnc(NC(=O)c3ccc(S(=O)(=O)N(C)c4ccccc4)cc3)o2)c1	-4	39
COc1ccc(Nc2ncc3c(n2)CCN(Cc2ccccc2OC)C3)cc1	-11	45
COc1ccc(Nc2nc(Cl)nc(NC(C)C)n2)cc1	-3	6
Cc1cc(O)c2c(c1)OC(=Cc1ccc(Cl)cc1)C2=O	-6	16
O=[N+]([O-])c1cccc(NCc2c(O)ccc3oc4c(c23)CCCC4)c1	9	97*
Cc1ccccc1-n1nc2c(c1NC(=O)c1cc(Cl)ccc1[N+](=O)[O-])CS(=O)(=O)C2	-3	13
CC(=O)NC(c1ccccc1Cl)c1cc([N+](=O)[O-])c2cccnc2c1O (centres undefined)	1	100*
O=C(O)c1cccc(N=Cc2cc(Cl)cc([N+](=O)[O-])c2O)c1	2	9
COC(=O)C1CN(Cc2ccc(F)cc2)CCS(=O)(=O)N1Cc1ccc(C)cc1 (centres undefined)	-2	50*
CCCCOc1ccc(C(C)NC(=O)CCN2N=C(c3ccc(OC)cc3)CCC2=O)cc1 (centres undefined)	-17	16
O=C1OC(c2ccc(Oc3ccccc3)cc2)=C/C1=C\c1ccco1	3	78*
CCN(CC)c1ccc(C2Nc3ccc4ncccc4c3C3=C2C(=O)CC(C)(C)C3)cc1 (centres undefined)	0	62*
CC1=NS(=O)(=O)c2cccnc2N1c1ccc(F)c(Cl)c1	-1	-1
